Reference: ChEMBL document CHEMBL4513216, “Probing the Open Global Health Chemical Diversity Library for Multistage-Active Starting Points for Next-Generation Antimalarials” (ACS Infect Dis, 2020)
Hit rate of the full screen: of about 65,000 compounds, about 2,100 (3.2%) showed an effect of 50% or more. The median lay at about -52%. Many of the other results were omitted from the sample, so strong results are more common in it than they were.

Test system: Plasmodium falciparum
Experiment: Screen against P. falciparum Asexual Blood Stage (ABS), at 5uM
Format: functional, Dd2
Conditions: tested at 5 uM

Point of comparison: `Cn1ccc2c(NC(=O)Cn3ncc4c(c3=O)CCCC4)cccc21`, INHIBITION -90.4%. Against it:
- Cc1cccc(CC(=O)N2CCCC(c3n[nH]c4nccnc34)C2)c1 (configuration not stated) — higher, -9.5%
- Cc1cc(-c2nn(C)c(Cl)c2CN2Cc3ccccc3C(O)C2)no1 (configuration not stated) — higher, 53.8%
- Cc1cc(-c2nn(C)c(Cl)c2CN2CCOCC(O)C2)no1 (configuration not stated) — higher, -22.3%
- Cc1cc(-c2nn(C)c(Cl)c2CN2CC[C@H](CO)[C@@H](O)C2)no1 — higher, -69.4%
- Cn1nc(COc2cccnc2)c2c1CCN(c1ncccn1)C2 — higher, -42.9%
- CCN(CC)c1nc2ccsc2c(=O)n1CCC(=O)NC1CCCC1 — higher, -39.2%
- Cc1nc(N2CCCC2)ncc1-c1cc(O)nc(N2CCOCC2)n1 — higher, -32.6%
- O=C(C[C@@H]1COC[C@H]2CN(Cc3ccncc3)C[C@@H]12)N1CCOCC1 — lower, -108%
- COCCNC(=O)Nc1ccc(-n2cncn2)c(F)c1 — higher, -29%
- COCCS(=O)(=O)Nc1ccc(-n2cncn2)c(F)c1 — higher, 68.3%
- CC(=O)Nc1ccc(-n2cncn2)c(F)c1 — higher, 47.2%
- COCCN(C)Cc1nc(-c2cccc(F)c2F)oc1C — higher, -36.7%
- CN1CCC2(Cc3ccccc3CN(C(=O)Cc3cccc(Cl)c3)C2)C1 (configuration not stated) — higher, 54.8%
- CN1CCC2(Cc3ccccc3CN(C(=O)CCN)C2)C1 (configuration not stated) — lower, -100%
- CCCC(=O)N1Cc2ccccc2CC2(CCN(C)C2)C1 (configuration not stated) — higher, 8.68%
- Cc1nn(C)c(Cl)c1C1CCCN1CC(=O)NC1CCCC1 (configuration not stated) — higher, 13%
- Cn1cc(S(=O)(=O)NCCc2ccsc2)cn1 — lower, -97%
- CC(C)(C)c1cn(C2CCN(C3CCSC3)CC2)nn1 (configuration not stated) — lower, -103%
- N#Cc1ccc(CNCCc2cc(F)cc3c2OCOC3)cc1 — lower, -105%
- COc1cc(CNCCc2cc(F)cc3c2OCOC3)cc(OC)c1 — higher, 31.1%
- COc1cccc(CNCCc2cc(F)cc3c2OCOC3)c1 — higher, 19.8%
- COc1cccc(CNCCc2cc(F)cc3c2OCOC3)c1OC — higher, 56.8%
- COc1ccc(CNCCc2cc(F)cc3c2OCOC3)cc1O — higher, 37%
- COc1ccc(CNCCc2cc(F)cc3c2OCOC3)c(OC)c1 — higher, 55.4%
- COc1ccc(CNCCc2cc(F)cc3c2OCOC3)cc1OC — higher, 21.3%
- N#Cc1cccnc1NCCc1cc(F)cc2c1OCOC2 — lower, -127%
- COc1ccc(OC)c(CNCCc2cc(F)cc3c2OCOC3)c1 — higher, 66.3%
- CC(C)CCC(=O)NC(C)c1nnc2n1CCCCC2 (configuration not stated) — lower, -147%
- O=C(CC1CCCC1)N1C[C@@H]2CCN(c3cccnc3)C[C@@H]2C1 — higher, -58.1%
- Cc1cc(C(=O)N2CCc3nc4sc(C)cc4c(=O)n3CC2)on1 — higher, -73.5%
- Cc1ccccc1CN1CCN(C(=O)c2ccn(C(C)(C)C)c2)CC1 — higher, 2.14%
- CC(=O)c1ccc(NC(=O)c2ccc3c(c2)C2(CCCCC2)CN3)cc1 — higher, 20.8%
- CC(C)c1ccc(CN2CCC(CNS(=O)(=O)C3CC3)C2)cc1 (configuration not stated) — higher, 59.4%
- CCc1ccc(CN2CCC(CNS(=O)(=O)C3CC3)C2)nc1 (configuration not stated) — higher, 19.1%
- Cc1ncc(CN2CCC(CNS(=O)(=O)C3CC3)C2)cn1 (configuration not stated) — lower, -131%
- Cc1ccccc1OCn1ccc(C(=O)NCCN2CCOCC2)n1 — higher, -44.8%
- Cc1cc(-c2cc(S(=O)(=O)N3C[C@H](C4CC4)[C@@H](N)C3)c(C)s2)[nH]n1 — higher, 62.6%
- Cc1cc2[nH]c(=O)oc2cc1S(=O)(=O)N1C[C@@H](N(C)C)[C@H](C(C)C)C1 — lower, -101%
- Cc1ccc(S(=O)(=O)N2C[C@H](C3CC3)[C@@H](N)C2)cc1F — higher, 14.8%
- CC(C)c1cc(C(=O)N2CCCC(Cn3cc(CO)nn3)C2)on1 (configuration not stated) — lower, -137%
- COCCN1CCC2(CC1)CC(NCc1cncn1C)c1ccccc12 (configuration not stated) — higher, -18.1%
- CCN1CCC(NC(=O)c2ccc(F)cc2I)CC1 — higher, 50%
- CC(C)CN1CCC(NC(=O)c2ccc(F)cc2F)CC1 — lower, -150%
- CC(C)CN1CCC(NC(=O)c2ccc(F)cc2I)CC1 — higher, 23.2%
- O=C(NCCc1ccccc1F)NCC(O)c1cccc(F)c1 (configuration not stated) — lower, -156%
- NC(=O)c1cc2c(nc1Oc1cccc(CN3CCCC3)c1F)CCC2 — higher, -10.3%
- COc1cc(C(=O)NS(=O)(=O)c2cncc(Br)c2)ccc1C — higher, -28.1%
- CNCC(=O)N1CCCC(c2nccnc2Oc2cccc(F)c2)C1 (configuration not stated) — higher, 55.4%
- NC(=O)CN1CCCC(c2nccnc2Oc2cccc(F)c2)C1 (configuration not stated) — higher, -47.7%
- Cc1cc(C2CCCN(C(=O)COc3cccc(F)c3)C2)n[nH]1 (configuration not stated) — higher, -49.4%
- Cc1nc(C2CN(Cc3scnc3C)CCO2)cc(N(C)C)n1 (configuration not stated) — higher, -79.5%
